Measurements reported in PubChem BioAssay (EPA / NIEHS).
Several values for one entry are separate records, joined by “and”; a condition that tells them apart may be missing. Equal values may be shown once. Records with an inconclusive call do not appear. A structure can be active in one record and inactive in another. Activity calls are given as the source filed them. Rule for the calls, unless noted: active = hit-call score of the fitted dose curve at least 0.9, where 1 is the maximum; inactive = score below 0.9.

Assays:
[1] = ATG_PXRE_CIS: Attagene CIS-FACTORIAL HepG2 Assay for human Pregnane X Receptor Element (PXRE) (AID 2282957); settings: HepG2 Attagene CIS-FACTORIAL PXRE reporter, mRNA; actives raise or lower the signal
Outline: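 Transiently transfected HepG2 cells were dosed and incubated for 24 h. RNA was then isolated, DNase-treated, reverse-transcribed and reporter sequences amplified. Labeled, HpaI-digested fragments were quantified by capillary electrophoresis against DMSO.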

[2] = ATG_PPRE_CIS: Attagene CIS-FACTORIAL HepG2 Assay for human Peroxisome Proliferator-activated Response Element (PPRE) (AID 2282958); settings: HepG2 PPRE cis-element reporter, Attagene transcription factor profiling; actives raise or lower the signal
Outline: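 Read-out: fluorescent reporter mRNA fragments resolved by capillary electrophoresis after RT-PCR. HepG2 cells carried transiently transfected PPRE-driven cis reporter constructs and were dosed for 24 h; gain or loss of signal fitted relative to DMSO.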

[3] = ATG_Sox_CIS: Attagene CIS-FACTORIAL HepG2 Assay for human SRY-box transcription factor (SOX) (AID 2282960); settings: HepG2 Attagene cis-factorial SOX reporter, mRNA; actives raise or lower the signal
Outline: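 Read-out: fluorescent RT-PCR products of SOX1-linked reporter transcripts resolved by capillary electrophoresis, fitted bidirectionally against DMSO. Transiently transfected HepG2 cells, 24 h after chemical exposure, endogenous transcription factor activity.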

[4] = target: Transcription factor Sp1 (Homo sapiens) (UniProt P08047); assay: ATG_Sp1_CIS: Attagene CIS-FACTORIAL HepG2 Assay for human Specificity Protein 1 (Sp1) (AID 2282961); settings: HepG2 Sp1 cis-reporter transcription, actives raise or lower the signal
Outline: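 Read-out: fluorescence of 6-FAM-labeled, HpaI-digested RT-PCR products separated by capillary electrophoresis. HepG2 cells carried transfected cis-element reporter units and were exposed to chemicals for 24 h; gain or loss of signal fitted relative to DMSO.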

[5] = target: Signal transducer and activator of transcription 3 (Homo sapiens) (UniProt P40763); assay: ATG_STAT3_CIS: Attagene CIS-FACTORIAL HepG2 Assay for human Signal Transducer and Activator of Transcription 3 (STAT3) (AID 2282963); settings: HepG2, Attagene cis-factorial STAT3 reporter transcription; actives raise or lower the signal
Outline: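 HepG2 cells transiently transfected with cis-element-driven multiple reporter transcription units; after 24 h chemical exposure, reporter mRNA measured by RT-PCR, 6-FAM primer-extension labelling, HpaI digestion and capillary electrophoresis. Bidirectional fitting versus DMSO baseline.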

[6] = ATG_TCF_b_cat_CIS: Attagene CIS-FACTORIAL HepG2 Assay for human T-Cell-Factor with beta-catenin (TCF/b-cat) (AID 2282965); settings: HepG2 TCF/beta-catenin cis-reporter transcription, actives raise or lower the signal
Outline: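 HepG2 cells transiently transfected with multiple cis-promoter-regulated reporter transcription units, so endogenous transcription factor activity is measured. Reporter mRNA read 24 hours after dosing by RT-PCR, fluorescent labelling and capillary electrophoresis; bidirectional fitting against DMSO.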

[7] = ATG_TAL_CIS: Attagene CIS-FACTORIAL HepG2 Assay for human TAL Basal Promoter (AID 2282966); settings: HepG2 Attagene cis-factorial TAL promoter reporter; actives raise or lower the signal;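 note: background control endpoint measuring basal TAL promoter reporter mRNA not a specific factor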
Outline: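 Readout: reporter mRNA, fluorescence by CE. System: HepG2, transient multi-reporter transfection, endogenous TF activity. Exposure: 24 h. Analysis: bidirectional, DMSO-normalized; background control.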

[8] = ATG_TGFb_CIS: Attagene CIS-FACTORIAL HepG2 Assay for human Transforming Growth Factor (TGF) (AID 2282967); settings: HepG2 Attagene CIS TGFb reporter, mRNA transcription; actives raise or lower the signal
Outline: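 After a 24-hour incubation with compound, transfected HepG2 cells were lysed for RNA; reporter cDNA was amplified, fluorescently end-labeled and separated by CE. DMSO served as baseline for bidirectional fits.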

[9] = ATG_VDRE_CIS: Attagene CIS-FACTORIAL HepG2 Assay for human Vitamin D Receptor Element (VDRE) (AID 2282968); settings: HepG2 VDRE cis-reporter transcription, actives raise or lower the signal
Outline: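 HepG2 cells transiently transfected with cis-element reporter units, dosed 24 h; reporter mRNA measured by RT-PCR, 6-FAM labeling, HpaI digestion and capillary electrophoresis. Activity fitted bidirectionally against DMSO baseline.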

[10] = target: Estrogen receptor (Homo sapiens) (UniProt P03372); assay: ATG_ERa_TRANS: Attagene TRANS-FACTORIAL HepG2 Assay for human Estrogen Receptor alpha (ERa) (AID 2282970; active = hit-call score of the fitted dose curve at least 0.9, where 1 is the maximum); settings: HepG2 Attagene TRANS ERa GAL4 reporter, mRNA
Outline: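 Transactivation via ERa-Gal4 chimera in HepG2; 24 hour incubation; reporter mRNA detected by fluorescence RT-PCR and capillary electrophoresis.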

[11] = target: Steroid hormone receptor ERR1 (Homo sapiens) (UniProt P11474); assay: ATG_ERRa_TRANS: Attagene TRANS-FACTORIAL HepG2 Assay for human Estrogen-Related Receptor alpha (ERRa) (AID 2282971; active = hit-call score of the fitted dose curve at least 0.9, where 1 is the maximum); settings: HepG2 Attagene TRANS reporter, ERRa transactivation
Outline: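 HepG2 cells were transiently transfected with multiple GAL4-UAS reporter units, then dosed with compound for 24 h. Total RNA was reverse-transcribed, reporter cDNA PCR-amplified and fluorescently labelled, and fragments resolved by capillary electrophoresis; induction was compared with DMSO.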

[12] = target: X-box-binding protein 1 (Homo sapiens) (UniProt P17861); assay: ATG_Xbp1_CIS: Attagene CIS-FACTORIAL HepG2 Assay for human X-box Binding Protein 1 (XBP1) (AID 2282972); settings: HepG2 XBP1 cis-element reporter, Attagene multiplex; actives raise or lower the signal
Outline: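 HepG2 cells transiently transfected with multiple cis-element reporter units report endogenous TF activity; 24 h exposure, then reporter mRNA measured by RT-PCR, 6-FAM labelling, HpaI digestion and capillary electrophoresis. Bidirectional fitting versus DMSO.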

[13] = ATG_M_19_TRANS: Attagene TRANS-FACTORIAL HepG2 Assay for M19 Transcription Factor (Internal Marker) (AID 2282974; active = hit-call score of the fitted dose curve at least 0.9, where 1 is the maximum); settings: HepG2 Attagene TRANS-FACTORIAL M19 internal marker reporter
Outline: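 24 h chemical exposure of transiently transfected HepG2 (MRTU library). RNA → oligo(dT) RT → PCR → 6-FAM labelling → HpaI cut → CE fluorescence. Positive-direction fit vs DMSO baseline; background internal-marker readout.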

[14] = ATG_RORE_CIS: Attagene CIS-FACTORIAL HepG2 Assay for human RAR-related Orphan Receptor Element (RORE) (AID 2282959); settings: HepG2 Attagene cis-factorial RORE reporter, mRNA; actives raise or lower the signal
Outline: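 Readout: fluorescent reporter mRNA by RT-PCR plus capillary electrophoresis, 24 h after dosing transfected HepG2 cells. Endogenous transcription factor activity on a cis promoter element is measured. Gain or loss of signal fitted against DMSO.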

[15] = ATG_SREBP_CIS: Attagene CIS-FACTORIAL HepG2 Assay for human Sterol Regulatory Element Binding (SREBP) (AID 2282962); settings: HepG2 Attagene cis-factorial SREBP reporter, mRNA; actives raise or lower the signal
Outline: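 HepG2 cells transiently transfected with multiplexed cis-promoter reporter units sensing endogenous transcription factors; reporter mRNA measured 24 h after dosing by RT-PCR, 6-FAM labeling, HpaI digestion and capillary electrophoresis. Bidirectional fit versus DMSO.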

[16] = ATG_GAL4_TRANS: Attagene TRANS-FACTORIAL HepG2 Assay for GAL4 (Internal Marker) (AID 2282976; active = hit-call score of the fitted dose curve at least 0.9, where 1 is the maximum); settings: HepG2 Attagene TRANS GAL4 internal marker reporter
Outline: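 Fluorescence from capillary electrophoresis of labelled RT-PCR products quantifies reporter mRNA induction after 24 h dosing of HepG2 cells carrying transfected GAL4-UAS reporter transcription units. Vehicle DMSO serves as baseline.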

[17] = target: Glucocorticoid receptor (Homo sapiens) (UniProt P04150); assay: ATG_GR_TRANS: Attagene TRANS-FACTORIAL HepG2 Assay for human Glucocorticoid Receptor (GR) (AID 2282978; active = hit-call score of the fitted dose curve at least 0.9, where 1 is the maximum;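 note: activators score as hits since higher reporter transcript over DMSO is fitted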); settings: HepG2 Attagene TRANS GR reporter, mRNA transcription
Outline: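 Transient MRTU transfection of HepG2 (GAL4-UAS reporters, exogenous NR-GAL4 chimeras), 24 h dosing. Readout: reporter transcript via RT-PCR + capillary electrophoresis fluorescence. Positive direction vs DMSO baseline.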

[18] = ATG_TA_CIS: Attagene CIS-FACTORIAL HepG2 Assay for human TA Basal Promoter (AID 2282964); settings: HepG2 Attagene CIS-factorial TA basal promoter reporter; actives raise or lower the signal
Outline: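 Transient MRTU transfection of HepG2 preceded 24 h compound exposure. Reporter mRNA levels were then read by RT-PCR with capillary electrophoresis, and this background-control endpoint was fitted bidirectionally to DMSO.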

[19] = target: Estrogen-related receptor gamma (Homo sapiens) (UniProt P62508); assay: ATG_ERRg_TRANS: Attagene TRANS-FACTORIAL HepG2 Assay for human Estrogen-Related Receptor gamma (ERRg) (AID 2282977; active = hit-call score of the fitted dose curve at least 0.9, where 1 is the maximum;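 note: hits increase reporter signal over DMSO so potencies reflect activators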); settings: HepG2 Attagene TRANS reporter, ERRg transactivation
Outline: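 Transient HepG2 transfectants, 24 h compound exposure, GAL4-UAS reporter mRNA by RT-PCR/6-FAM labelling/capillary electrophoresis; positive direction vs DMSO.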

Measured: AC50

Chain of X-box-binding protein 1 (Homo sapiens) (P17861 whole entry, looked up): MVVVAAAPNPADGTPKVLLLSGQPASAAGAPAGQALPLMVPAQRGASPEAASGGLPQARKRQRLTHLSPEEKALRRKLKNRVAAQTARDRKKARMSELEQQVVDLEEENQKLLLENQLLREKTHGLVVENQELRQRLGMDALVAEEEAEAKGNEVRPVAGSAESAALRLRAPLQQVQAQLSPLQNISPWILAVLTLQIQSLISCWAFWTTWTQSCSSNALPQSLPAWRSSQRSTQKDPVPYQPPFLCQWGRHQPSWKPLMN
Chain of Transcription factor Sp1 (Homo sapiens) (P08047 whole entry, looked up): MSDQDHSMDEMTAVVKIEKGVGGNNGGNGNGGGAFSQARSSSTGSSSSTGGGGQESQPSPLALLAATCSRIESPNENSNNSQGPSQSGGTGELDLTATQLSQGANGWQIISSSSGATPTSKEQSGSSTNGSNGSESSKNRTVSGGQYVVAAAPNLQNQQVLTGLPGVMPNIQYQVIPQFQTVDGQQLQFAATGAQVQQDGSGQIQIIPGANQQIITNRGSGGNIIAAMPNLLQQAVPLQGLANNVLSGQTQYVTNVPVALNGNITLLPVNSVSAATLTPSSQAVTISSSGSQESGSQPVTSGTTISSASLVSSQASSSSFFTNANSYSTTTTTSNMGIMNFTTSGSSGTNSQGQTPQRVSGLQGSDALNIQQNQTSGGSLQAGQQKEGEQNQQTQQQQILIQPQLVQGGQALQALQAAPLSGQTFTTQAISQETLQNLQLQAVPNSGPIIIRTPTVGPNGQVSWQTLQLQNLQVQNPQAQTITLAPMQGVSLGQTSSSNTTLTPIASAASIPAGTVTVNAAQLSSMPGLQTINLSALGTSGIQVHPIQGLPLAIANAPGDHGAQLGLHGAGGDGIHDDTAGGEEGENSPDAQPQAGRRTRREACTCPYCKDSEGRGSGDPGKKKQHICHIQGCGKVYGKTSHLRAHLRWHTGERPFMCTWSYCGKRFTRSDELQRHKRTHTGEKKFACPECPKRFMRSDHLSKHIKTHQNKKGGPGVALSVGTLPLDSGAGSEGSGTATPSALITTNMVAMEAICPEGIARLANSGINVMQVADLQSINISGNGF
Chain of Glucocorticoid receptor (Homo sapiens) (P04150 whole entry, looked up, the tested form may be a part): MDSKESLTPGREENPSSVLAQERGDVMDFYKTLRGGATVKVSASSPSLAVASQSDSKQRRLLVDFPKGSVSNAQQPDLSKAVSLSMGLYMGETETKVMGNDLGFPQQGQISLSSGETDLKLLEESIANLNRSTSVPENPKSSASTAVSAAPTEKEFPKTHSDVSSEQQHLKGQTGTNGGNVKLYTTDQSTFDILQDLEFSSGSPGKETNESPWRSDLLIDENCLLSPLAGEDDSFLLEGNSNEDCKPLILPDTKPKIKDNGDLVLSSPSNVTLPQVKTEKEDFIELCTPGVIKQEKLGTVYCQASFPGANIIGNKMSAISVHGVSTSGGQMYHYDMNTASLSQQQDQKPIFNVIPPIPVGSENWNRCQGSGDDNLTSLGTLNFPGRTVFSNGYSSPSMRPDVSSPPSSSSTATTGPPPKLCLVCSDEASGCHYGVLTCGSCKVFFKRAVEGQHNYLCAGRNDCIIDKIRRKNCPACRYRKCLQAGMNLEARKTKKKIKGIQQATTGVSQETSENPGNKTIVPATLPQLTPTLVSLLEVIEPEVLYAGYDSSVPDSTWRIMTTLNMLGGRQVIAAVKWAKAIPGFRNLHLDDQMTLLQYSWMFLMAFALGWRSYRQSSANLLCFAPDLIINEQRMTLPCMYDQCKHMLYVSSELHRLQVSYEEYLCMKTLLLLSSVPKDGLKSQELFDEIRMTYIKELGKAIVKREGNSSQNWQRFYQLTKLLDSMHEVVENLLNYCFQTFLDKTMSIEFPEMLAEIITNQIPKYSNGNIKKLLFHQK
Chain of Signal transducer and activator of transcription 3 (Homo sapiens) (P40763 whole entry, looked up): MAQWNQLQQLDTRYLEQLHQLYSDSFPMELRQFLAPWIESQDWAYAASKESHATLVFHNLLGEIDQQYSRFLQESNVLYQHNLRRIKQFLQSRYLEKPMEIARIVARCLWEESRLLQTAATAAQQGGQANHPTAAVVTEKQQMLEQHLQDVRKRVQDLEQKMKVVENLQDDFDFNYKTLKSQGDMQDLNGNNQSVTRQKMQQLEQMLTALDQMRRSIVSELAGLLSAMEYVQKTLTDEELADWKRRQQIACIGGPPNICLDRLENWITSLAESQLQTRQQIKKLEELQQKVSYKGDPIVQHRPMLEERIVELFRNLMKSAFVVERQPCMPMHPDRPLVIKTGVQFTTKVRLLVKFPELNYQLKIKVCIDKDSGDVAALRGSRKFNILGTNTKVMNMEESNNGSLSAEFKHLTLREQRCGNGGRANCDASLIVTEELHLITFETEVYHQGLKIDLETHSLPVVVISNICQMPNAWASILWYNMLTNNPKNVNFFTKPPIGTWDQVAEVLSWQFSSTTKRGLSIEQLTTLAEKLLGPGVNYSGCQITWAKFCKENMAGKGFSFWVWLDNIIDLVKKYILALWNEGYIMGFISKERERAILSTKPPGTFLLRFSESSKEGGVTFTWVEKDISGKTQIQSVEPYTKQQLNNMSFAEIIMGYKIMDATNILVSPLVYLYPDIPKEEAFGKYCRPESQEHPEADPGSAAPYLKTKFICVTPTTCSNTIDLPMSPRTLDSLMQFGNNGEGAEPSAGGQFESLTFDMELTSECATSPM
Chain of Steroid hormone receptor ERR1 (Homo sapiens) (P11474 whole entry, looked up, the tested form may be a part): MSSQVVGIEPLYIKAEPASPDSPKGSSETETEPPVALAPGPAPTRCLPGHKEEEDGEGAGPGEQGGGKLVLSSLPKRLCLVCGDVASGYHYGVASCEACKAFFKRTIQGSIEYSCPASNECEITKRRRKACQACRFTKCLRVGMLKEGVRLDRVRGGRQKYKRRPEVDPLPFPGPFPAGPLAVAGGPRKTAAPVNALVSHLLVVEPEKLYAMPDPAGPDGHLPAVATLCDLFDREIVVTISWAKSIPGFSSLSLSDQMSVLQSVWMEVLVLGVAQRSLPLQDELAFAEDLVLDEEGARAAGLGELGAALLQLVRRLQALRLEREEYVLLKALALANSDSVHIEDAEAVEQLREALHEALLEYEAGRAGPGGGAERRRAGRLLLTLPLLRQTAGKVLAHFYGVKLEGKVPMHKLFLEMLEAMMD
Chain of Estrogen receptor (Homo sapiens) (P03372 whole entry, looked up, the tested form may be a part): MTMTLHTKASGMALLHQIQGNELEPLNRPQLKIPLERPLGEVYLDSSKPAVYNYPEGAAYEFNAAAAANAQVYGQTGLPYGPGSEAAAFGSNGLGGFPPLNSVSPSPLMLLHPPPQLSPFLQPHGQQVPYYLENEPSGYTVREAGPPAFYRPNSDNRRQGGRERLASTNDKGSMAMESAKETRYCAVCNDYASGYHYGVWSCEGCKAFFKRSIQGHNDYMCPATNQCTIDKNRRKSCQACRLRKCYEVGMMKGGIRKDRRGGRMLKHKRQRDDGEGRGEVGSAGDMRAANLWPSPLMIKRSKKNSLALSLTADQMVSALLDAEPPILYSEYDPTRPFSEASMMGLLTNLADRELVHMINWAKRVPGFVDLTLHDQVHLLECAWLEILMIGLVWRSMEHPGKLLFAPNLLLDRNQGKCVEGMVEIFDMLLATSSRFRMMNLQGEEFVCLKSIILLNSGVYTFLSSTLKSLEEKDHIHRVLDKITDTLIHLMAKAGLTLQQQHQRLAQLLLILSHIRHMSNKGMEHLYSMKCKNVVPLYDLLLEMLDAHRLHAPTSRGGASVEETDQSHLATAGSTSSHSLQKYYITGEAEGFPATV
Chain of Estrogen-related receptor gamma (Homo sapiens) (P62508 whole entry, looked up, the tested form may be a part): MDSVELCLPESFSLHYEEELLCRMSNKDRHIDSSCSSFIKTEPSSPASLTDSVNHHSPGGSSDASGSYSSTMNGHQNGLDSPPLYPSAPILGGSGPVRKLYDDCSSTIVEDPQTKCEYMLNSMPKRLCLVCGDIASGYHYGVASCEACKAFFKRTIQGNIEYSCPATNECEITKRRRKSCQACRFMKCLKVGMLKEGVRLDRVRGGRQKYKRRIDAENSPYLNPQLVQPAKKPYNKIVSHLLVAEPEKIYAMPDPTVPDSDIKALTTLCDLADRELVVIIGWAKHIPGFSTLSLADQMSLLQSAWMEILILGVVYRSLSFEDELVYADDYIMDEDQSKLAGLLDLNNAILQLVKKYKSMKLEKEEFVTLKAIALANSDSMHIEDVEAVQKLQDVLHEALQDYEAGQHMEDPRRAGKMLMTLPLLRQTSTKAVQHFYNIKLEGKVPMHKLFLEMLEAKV

FC1(F)C=CC(F)(F)C1(F)F
not listed: [14] | [15] | [16] | [17] | [18] | [19]
inactive: all other assays above

CCCCC=O
active: [1] 27.2 µM
not listed: [2] | [10] | [11] | [13] | [18] | [19]
inactive: all other assays above

O=CC(F)(F)C(F)(F)C(F)(F)C(F)F
not listed: [10] | [13] | [14] | [17] | [18] | [19]
inactive: all other assays above

O=C(O)C(F)(F)OC(F)(F)C(F)(F)OC(F)(F)C(F)(F)OC(F)(F)C(F)(F)C(F)(F)C(F)(F)F
inactive: [3] | [4] | [15] | [5] | [18] | [7] | [8] | [11] | [13] | [16] | [17]
active: [1] 11.1 µM and 4.38 µM | [2] 13.1 µM and 22.1 µM | [3] 37.3 µM | [4] 31.8 µM | [6] 25.9 µM and 24.4 µM | [12] 41.2 µM and 25.4 µM

O=C(NO)c1ccccc1
inactive: [1] | [14] | [3] | [4] | [5] | [18] | [8] | [9] | [11] | [12] | [13] | [16]
active: [18] 76.7 µM | [6] 18.9 µM [middle of 4 runs] | [7] 75.5 µM [middle of 4 runs] | [8] 27.5 µM and 26.7 µM

NNC(=O)CCCCC(=O)NN
not listed: [4] | [10] | [14] | [17] | [19]
inactive: all other assays above

CCC(=O)O
not listed: [9] | [10] | [11] | [13] | [14] | [19]
inactive: all other assays above

Nc1cc(Cl)c(-c2cc(Cl)c(N)cc2Cl)cc1Cl
inactive: [2] | [5] | [18] | [7] | [8] | [10] | [19] | [17]
active: [1] 2.97 µM | [3] 10.5 µM | [15] 6.9 µM | [9] 2.96 µM | [12] 11.1 µM
